hgDAF-12 ag – hgDAF-12 agonism, primary luciferase screen; HEK293 GAL4-hgDAF12 UAS-luciferase reporter, agonist luminescence; normalized to butyrate control; activation, % at 6.8 µM; 370,000 tested, 1.8% active; AID 687014;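 active = activation above a cutoff set at the mean of all screened compounds plus 3 SD, cut at about 10% in these data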;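 note: 0% = DMSO wells and 100% = sodium butyrate wells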
ssDAF12 agonist – activates DAF-12 receptor from parasite S. stercoralis | HEK293 ssDAF-12/GRIP1 lit1-tk-luc reporter, luminescence; % of 3 µM dafachronic acid response | activation, % at 6.8 µM | 370,000 tested, 1% active | AID 652126;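 active = activation above the mean over all tested compounds plus 3 SD, cut at about 0.9% in these data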;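 note: 0% = DMSO-only wells and 100% = 3 µM delta7-dafachronic acid wells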
DAX1 inh-1 – NR0B1 (DAX1) inhibition; HEK293 Gal4-DAX1 luciferase reporter, luminescence; inhibition, % at 6.75 µM; 340,000 tested, 0.99% active;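 active = inhibition above the mean over all tested compounds plus 3 SD, cut at about 4.2% in these data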;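 note: 0% = DAX1-transfected cells with DMSO and 100% = empty-vector control cells with DMSO; inhibition shows as a rise in luminescence from relieved DAX1 repression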
Target sequence (P51843 207-470 limits assumed): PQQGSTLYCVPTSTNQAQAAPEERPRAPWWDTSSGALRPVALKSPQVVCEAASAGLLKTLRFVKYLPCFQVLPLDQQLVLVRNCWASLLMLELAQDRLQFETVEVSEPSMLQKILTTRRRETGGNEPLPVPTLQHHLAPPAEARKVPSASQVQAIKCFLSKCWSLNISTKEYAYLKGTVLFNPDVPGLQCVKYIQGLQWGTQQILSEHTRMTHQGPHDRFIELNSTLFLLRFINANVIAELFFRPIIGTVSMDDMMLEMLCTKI
hcDAF12 agonist – activators of H. contortus DAF-12 nuclear receptor. HEK293 hcDAF-12 lit1-tk-luc reporter, luminescence; 0% DMSO, 100% Δ7-dafachronic acid. activation, % at 6.8 µM. 370,000 tested, 1.4% active. AID 652067;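 active = activation above the mean of all tested compounds plus 3 SD, cut at about 5.5% in these data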;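 note: 100% = response to 3 µM Δ7-dafachronic acid high control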
DAX1 inh-2 – blocks DAX1 repression of SF-1 activated StAR promoter; 370,000 tested, 1.1% active; AID 652010; HEK293T StAR-luciferase reporter, SF-1/DAX-1 repression relief; inhibition, % at 6.8 µM;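 active = inhibition above the mean over all tested compounds plus 3 SD, cut at about 3.6% in these data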;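 note: 0% = DAX-1 cells with DMSO and 100% = cells lacking DAX-1 with DMSO; higher inhibition means more luminescence from relief of DAX-1 repression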
Numbers without * were called inactive; · = no result given. In the library only some 4.1% were active in any assay of this set; here they are far more common.

SMILES | hgDAF-12 ag | ssDAF12 agonist | DAX1 inh-1 | hcDAF12 agonist | DAX1 inh-2
Cc1ccc2cc(C#N)c(N3CCN(C(=O)c4cccs4)CC3)nc2c1 | 0 | -1 | -1 | 6.5* | 0
COc1ccc(CC(=O)NNC(=O)c2ccc(Br)o2)cc1 | 0 | -1 | -1 | 0 | 0
CN(C)/C=C/C(=O)c1cccc(Oc2ncccn2)c1 | -4 | -1 | 4.6* | 1 | 0
NC(N)=N/N=C/c1ccc(OCc2ccc(Cl)cc2)cc1 | 13* | -1 | -1 | -1 | 1
COc1ccc(NC(=S)NC(=O)c2ccc(Br)o2)cc1 | 11* | 0 | 1 | 1 | 1
CN(Cc1c(C(=O)N2CCCCCCC2)nc2ccc(Cl)cn12)C1CCOC1 (stereo not drawn) | 1 | -1 | 1 | -2 | 0
COC(=O)c1ccc2c(c1)N(C)CCS2 | -3 | -1 | 4.4* | -1 | 0
CN(C)c1ccc(-c2ccnc3c2CC(C)(C(=O)NCC2CC2)O3)cc1 (stereo not drawn) | -4 | -2 | · | -3 | -2
COc1ccccc1N=c1sc2ccccc2n1C | -1 | -2 | 0 | -1 | 0
COc1ccccc1/C=C/C=N/NC(=O)c1ccccn1 | 13* | 0 | 4 | 1 | 4.1*
O=C(C[n+]1ccccc1)N1c2ccccc2Sc2ccccc21 | -1 | -1 | 4.5* | -2 | -1
COc1ccc(NC(=O)CSc2ncnc3c2nnn3-c2ccc(F)cc2)c(OC)c1 | 2 | -2 | -1 | -1 | 0
COc1ccc(-n2nnnc2SCC(=O)Nc2ccccc2N2CCOCC2)cc1OC | 0 | -1 | 4.3* | 2 | 0
COC(=O)c1ccc2c(c1)C(NC(C)=O)CCc1cc(OC)c(OC)c(OC)c1-2 (stereo not drawn) | -4 | 0 | 1 | -1 | 4.3*
CCN(CC)C(=O)C1=C(C)N(CCCOC)C(=O)C(CC(=O)NCCc2ccccn2)C1 (stereo not drawn) | 0 | -1 | 1 | -1 | 2
O=c1[nH]c2ccc(NS(=O)(=O)c3ccc(F)c(Cl)c3)cc2[nH]1 | -1 | -1 | -1 | 0 | 0
FC(F)(F)c1ccccc1Cc1c(-c2ccccc2)nc2ccc(Br)cn12 | 9 | 0 | · | 1 | 2
CC1(C(=O)N/N=C/c2ccccc2)CC1(Br)Br (stereo not drawn) | -2 | -1 | -1 | 0 | 1
Cc1cc2c(s1)c1cnn(Cc3c(Cl)ccc(C)c3F)c(=O)c1n2C | -4 | -1 | · | -2 | ·
O=C1NC[C@H](Cc2ccccc2)N(CC2CCN(CC3CCCC3)CC2)C1=O | 0 | -1 | -1 | -2 | 0
S=C(NN=C1C2CC3CC(C2)CC1C3)Nc1ccccc1 | 4 | 1.2* | 0 | 6.1* | 2
O=C(NCc1cccc(Cl)c1)O[C@H]1CC[C@@]23CCCN2C(=O)CCC[C@H]3C1 | -2 | -2 | · | 0 | ·
Cn1c(NC(=O)c2ccco2)c(-c2ccccc2)c(=O)c2ccccc21 | 0 | 0 | 4.2* | 1 | 0
O=C(N/N=C/c1ccc(OC(F)F)cc1)C1=COCCO1 | 11* | 0 | 4.9* | 4 | 4.1*
COc1cc2c(cc1C1C(C#N)=C(N)OC3=C1C(=O)CC(C)(C)C3)OCO2 (stereo not drawn) | -2 | -1 | 4.9* | -1 | 0
SMILES | hgDAF-12 ag | ssDAF12 agonist | DAX1 inh-1 | hcDAF12 agonist | DAX1 inh-2
COc1ccc(CCn2c(-c3ccccc3)nc3c(c(=O)c4ccccc4n3C)c2=O)cc1 | -2 | -1 | · | 5.8* | 0
CSc1ccccc1OCc1cc(C(=O)N2CCCC2c2nonc2C)no1 (stereo not drawn) | 13* | 0 | 1 | 5.9* | 1
CCOc1ccc(CCN2C(=O)C(=O)N([C@@H](CC(C)C)CN3CCC[C@H]3CN3C(=O)C(=O)NC[C@@H]3Cc3ccccc3)C[C@@H]2Cc2ccc(O)cc2)cc1 | 0 | -1 | · | 0 | 3.9*
C=CCn1c(=O)c(C(=O)Nc2ccccc2O)c(O)c2ccccc21 | 1 | 1.0* | 1 | 3 | 0
C/C(=N\NC(=O)COc1ccccc1-c1ccccc1)c1ccccn1 | -10 | -2 | -2 | 0 | 4.0*
Cc1ccc(NC(=O)c2snc3ccc(Cl)cc23)cc1C | 10 | 0 | 2 | 6.0* | 2
O=[N+]([O-])c1ccccc1/C=C/C=N/N1CCCCC1 | 11* | 0 | 7.3* | 5 | 3
Cc1cccc(NC(=O)Nc2cccc(C#N)c2)n1 | 4 | 0 | 5.4* | -1 | 1
COc1ccc(C(=O)O/N=C(\N)c2cccc(C)c2)cc1OC | 2 | 0 | 3 | 0 | 0
COc1cccc(-c2ccc(C#N)c(SCC(=O)NCCc3ccccc3)n2)c1 | 0 | 1.0* | 1 | -1 | 0
CCOc1ccc(C(=O)Nc2ncccc2Cl)cc1 | 11* | 0 | 1 | 2 | 1
CCCc1cc(C(=O)Nc2nnc(C)s2)cs1 | 11* | 0 | 2 | 3 | 3
CCc1ccc(NC(=S)N2CCCCCCC2)cc1 | 11* | 0 | 1 | 0 | 3
Cc1ccc(S(=O)(=O)N2CCCC2C(c2ccccc2O)c2cn(C)c3ccccc23)cc1 (stereo not drawn) | -4 | -2 | · | -1 | -1
CCC(Cc1ccccc1)NC(=O)Cn1cccc1C(=O)c1ccccc1 (stereo not drawn) | 0 | -1 | -1 | -3 | 0
CCOc1ccc(N2CC(C(=O)N3CCCc4ccccc43)CC2=O)cc1 (stereo not drawn) | 8 | -1 | 1 | 3 | -1
O=C(NNC(=O)c1ccc([N+](=O)[O-])cc1Cl)c1ccncc1 | 3 | 1.0* | 1 | 3 | 1
O=[N+]([O-])c1ccc(-c2nc3ccc([N+](=O)[O-])cc3[nH]2)cc1 | 1 | -1 | 1 | -1 | 1
N#C[C@H](N)[C@H]1O[C@@H](n2ccc(=O)[nH]c2=O)[C@H](O)[C@@H]1O | 0 | -1 | · | 1 | 1
O=C(c1ccc2c(c1)OCO2)N1CCN(CCN2C(=O)c3cccc4cccc(c34)C2=O)CC1 | -1 | -1 | -1 | -1 | 0
O=C(C1CCN(S(=O)(=O)c2ccc3[nH]c(=O)oc3c2)CC1)N1CCCN(Cc2ccccc2)CC1 | 6 | -1 | · | -1 | 0
COC(=O)[C@]12CCCCC=C1N(Cc1ccco1)C(=O)[C@H](CC(=O)N1CCCCC1)C2 | -4 | -1 | · | 1 | -1
CN1CCN(C(=S)Nc2cc([N+](=O)[O-])ccc2Cl)CC1 | 3 | -1 | 5.3* | 0 | 0
OCCN1CCCC12CCC(c1ccccc1)CC2 (stereo not drawn) | 1 | -1 | · | 0 | 0
Cc1cccc(Nc2nc(-c3ccccn3)cs2)n1 | 13* | 1.1* | 0 | 6.0* | 3

Assay outcomes: PubChem BioAssay, The Scripps Research Institute Molecular Screening Center
